This note sets out measurements from article PMC6792352, “Limited Chemical Structural Diversity Found to Modulate Thyroid Hormone Receptor in the Tox21 Chemical Library” (Environmental Health Perspectives, 2019).

Broadly, the AC50 is the concentration at which the activity in the assay is half-maximal.

The structures appear in SMILES notation.

This assay has as its system thyroid hormone receptor (endogenous TRα and TRβ). More on the design: species or system GH3-TRE-Luc (rat pituitary); GH3-TRE-Luc luciferase reporter, antagonist mode against 1 nM T3, loss of signal, qHTS. The settings on record: read-out: Average AC50 (uM) GH3-TRE-Antag, antagonist mode, 1 nM T3, no GH3 cytotoxicity hit.
In the case of `Cc1cccc(N(C)C(=S)Oc2ccc3ccccc3c2)c1` [Tolnaftate], the AC50 was above 20 µM.

In the case of `C[C@]12CCC(=O)C=C1[C@@H]1C[C@@H]1[C@H]1[C@@H]3[C@@H]4C[C@@H]4[C@@]4(CCC(=O)O4)[C@@]3(C)CC[C@@H]12` [Drospirenone], the AC50 is 21.9 µM.

`O=C(c1ccc(O)cc1O)c1ccc(O)cc1O` [2,2',4,4'-Tetrahydroxybenzophenone]: the AC50 worked out at 39.2 µM.

For `CCCCCc1ccc(N)cc1` [4-Pentylaniline], the AC50 is 47.1 µM.

Take `CC1CC(OC(=O)C(O)c2ccccc2)CC(C)(C)C1` (stereo not drawn) [Cyclandelate]: the AC50 came to 44.8 µM.

For `Cc1cc(C(F)(C(F)(F)F)C(F)(F)F)ccc1NC(=O)c1cccc(I)c1C(=O)NC(C)(C)CS(C)(=O)=O` [Flubendiamide], the half-maximal activity concentration (AC50) came out at 33.5 µM.

With `Nc1cc(S(=O)(=O)O)cc2cc(S(=O)(=O)O)cc(O)c12` [Monosodium 8-amino-1-naphthol-3,6-disulfonate monohydrate], the half-maximal activity concentration (AC50) amounted to 52.6 µM.

Take `COc1cc(NC(=O)CC(C)=O)c(OC)cc1Cl` [4'-Chloro-2',5'-dimethoxyacetoacetanilide]: the AC50 is above 90 µM.

With `C#C[C@]1(OC(C)=O)CC[C@H]2[C@@H]3CCC4=CC(=O)CC[C@@H]4[C@H]3CC[C@@]21C` [Norethindrone acetate], the AC50 came out at 10 µM.

In the case of `CN1C(=O)[C@@H](NC(=O)c2cc3ccccc3[nH]2)N=C(c2ccccc2)c2ccccc21` [Devazepide], the AC50 was found to be 6.13 µM.

On to `CC(=O)C1(C)CC2=C(CCCC2(C)C)CC1C` (stereo not drawn) [Isocyclemone E], for which the AC50 is 87.5 µM.

Consider `Cc1ccc(-n2nc(C(C)(C)C)cc2NC(=O)Nc2ccc(OCCN3CCOCC3)c3ccccc23)cc1` [Doramapimod], for which the AC50 is 45.9 µM.
